Laboratory results: paper PMC5540273 (PLoS ONE, 2017)

Experiments:
Conditions in all cases: concentration: 1 μM,replicates: in singlicate; n = 1
[1] = system: PIP5K1A
[2] = system: PIP5K1C
[3] = system: PIP5K2B
[4] = system: T1, PIP5K2C
T1 construct: gene PIP4K2C

[5] = system: T2, PKAC-alpha
T2 construct: gene PRKACA

[6] = system: T3, PKAC-beta
T3 construct: gene PRKACB

[7] = system: PKMYT1
[8] = system: PKN1
[9] = system: PKN2
[10] = system: PLK1
[11] = system: PLK2
[12] = system: PLK3
[13] = system: PLK4
[14] = system: PRKCD
[15] = system: PRKCE
[16] = system: PRKCH
[17] = system: PRKCI
[18] = system: PRKCQ
[19] = system: PRKD1
[20] = system: PRKD2
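Further: KINOMEscan kinase panel screen.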

Structure (SMILES) | %Inh [1] [%] | %Inh [2] [%] | %Inh [3] [%] | %Inh [4] [%] | %Inh [5] [%] | %Inh [6] [%] | %Inh [7] [%] | %Inh [8] [%] | %Inh [9] [%] | %Inh [10] [%] | %Inh [11] [%] | %Inh [12] [%] | %Inh [13] [%] | %Inh [14] [%] | %Inh [15] [%] | %Inh [16] [%] | %Inh [17] [%] | %Inh [18] [%] | %Inh [19] [%] | %Inh [20] [%]
Cl.Cl.NC[C@H](CC1CCCCC1)NC(=O)c1cc(Br)c(-c2ccnc3[nH]ccc23)s1 [GSK1581427] | 63 | 35 | 89 | 36 | 99.5 | 99.6 | 0 | 31 | 82 | 0 | 0 | 0 | 15 | 99.5 | 96.6 | 97.7 | 0 | 90.2 | 64 | 67
Cl.Cl.Nc1nc(-c2ccc3c(N)n[nH]c3c2)cc(N2CCCC(NC(=O)c3ccccc3)C2)n1 (stereo not shown) [GSK2286775] | 56 | 55 | 38 | 25 | 0 | 0 | 5 | 41 | 0 | 0 | 0 | 1 | 16 | 0 | 10 | 0 | 24 | 18 | 0 | 0
CCN(CC)CCCCNc1ncc2cc(-c3c(Cl)cccc3Cl)c(NC(=O)NC(C)(C)C)nc2n1 | 0 | 0 | 0 | 3 | 11 | 0 | 0 | 0 | 4 | 0 | 5 | 7 | 13 | 22 | 74 | 0 | 19 | 0 | 28 | 5
C=CC(=O)Nc1cc2c(Nc3ccc(F)c(Cl)c3)ncnc2cc1OCCCN1CCOCC1 [GW781483] | 18 | 0 | 0 | 27 | 11 | 10 | 20 | 18 | 0 | 0 | 0 | 0 | 26 | 0 | 30 | 0 | 0 | – | 0 | 0
Cl.Oc1cc(-c2nc(-c3ccccc3)[nH]c2-c2ccncc2)ccc1Cl [SB-386023] | 30 | 0 | 16 | 0 | 5 | 1 | 0 | 0 | 33 | 1 | 33 | 12 | 17 | 0 | 13 | 1 | 0 | 8 | 0 | 2
C[C@H]1Oc2cc(cnc2N)-c2c(nn(C)c2C#N)CN(C)C(=O)c2ccc(F)cc21 | 0 | 44 | 0 | 0 | 18 | 0 | 33 | 12 | 0 | 0 | 0 | 0 | 97.9 | 15 | 0 | 12 | 21 | 12 | 0 | 12
O=C(NCCNc1ccnc(NCc2ccc(F)cc2)n1)c1cc2ccccc2s1 [GSK1379944] | 0 | 100 | 20 | 12 | 7 | 14 | 74 | 0 | 0 | 0 | 0 | 0 | 74 | 0 | 86 | 22 | 8 | 39 | 0 | 70
Cc1occc1-c1nc(N)c(OC[C@@H](N)Cc2c[nH]c3ccccc23)cc1-c1cc2c(C)n[nH]c2cn1 [GSK1660450] | 65 | 42 | 11 | 0 | 99.9 | 99.3 | 24 | 63 | 22 | 57 | 65 | 52 | 0 | 100 | 99.6 | 95.7 | 34 | 100 | 93.3 | 97.4
Cc1cc2cn[nH]c2cc1-c1cccc2c(N)c(C(N)=O)nnc12 | 16 | 0 | 0 | 10 | 1 | 0 | 0 | 0 | 0 | 15 | 5 | 0 | 51 | 5 | 4 | 7 | 23 | 21 | 86 | 89
COc1ccc(C[C@@H](CN)NC(=O)c2cc(Br)c(-c3ccnc4[nH]ccc34)s2)cc1.Cl.Cl [GSK1389063] | 46 | 30 | 64 | 59 | 99.7 | 99.7 | 0 | 95.8 | 90 | 0 | 27 | 27 | 34 | 99.8 | 98.2 | 99.4 | 56 | 92.4 | 83 | 85
CC(C)N1C(=O)Cc2cc(Nc3ncc(C(F)(F)F)c(NCc4cccc(S(C)(=O)=O)c4)n3)ccc21 | 34 | 0 | 57 | 52 | 0 | 0 | 15 | 24 | 7 | 28 | 61 | 64 | 67 | 0 | 0 | 0 | 0 | 9 | 0 | 16
Cl.Cl.NC[C@H](Cc1ccc(C(F)(F)F)cc1)NC(=O)c1cc(Br)c(-c2ccnc3[nH]ccc23)s1 [GSK1487252] | 0 | 22 | 39 | 3 | 99.4 | 98.8 | 10 | 12 | 79 | 0 | 0 | 0 | 8 | 97.3 | 97.5 | 98 | 17 | 88 | 83 | 57
Cc1ccc2c(-c3ccncc3)c(-c3ccc(F)cc3)nn2c1.Cl [GW461484] | 24 | 24 | 31 | 10 | 18 | 22 | 0 | 0 | 8 | 0 | 0 | 0 | 0 | 8 | 8 | 0 | 28 | 21 | 34 | 55
